SRC3 inh = SRC3 coactivator transcriptional activity inhibitors, primary screen, cell-based, luminescence; Nuclear receptor coactivator 3 (Homo sapiens), Q9Y6Q9; HEK293 GAL4-SRC3 luciferase reporter; inhibition, % at 3.6 µM; 360,000 tested, 0.17% active; AID 588352, 2011;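 active means inhibition above a per-campaign cutoff, the mean of all compounds plus 3 SD, cut at about 60% in these data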;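 further: 0% = DMSO-treated cells and 100% = gossypol-treated cells at 36 µM; higher means less SRC3-driven luciferase light from the GAL4 reporter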
NR5A2 inv ag = LRH-1 (NR5A2) inverse agonists, primary screen, cell-based, luminescence, HEK293T, StAR-luciferase reporter; inhibition, % at 3.6 µM; LRH-1 transfected, 24 h; AID 602396, 2012; 360,000 tested, 0.13% active;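 active means inhibition above the mean inhibition of all tested compounds plus 3 SD, cut at about 73% in these data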;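 further: 0% = DMSO wells and 100% = reporter-only cells lacking LRH-1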
NR2F2 inh = NR2F2 transcriptional activity inhibitors, primary screen, cell-based, luciferase reporter, HEK293T, luminescence; AID 686940, 2013; COUP transcription factor 2 (Homo sapiens), P24468; inhibition, % at 8.6 µM; HEK293T NGFI-A luciferase reporter; 370,000 tested, 0.7% active;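 active means inhibition above a per-plate cutoff, mean inhibition of test wells between control levels plus 3 SD, cut at about 38% in these data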;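 further: cells cotransfected with COUP-TFII expression vector driving the NGFI-A reporter; 0% = median of COUP-TF2 test wells and 100% = reporter-only cells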
Gli-Sufu antag = Gli-Sufu pathway antagonists, primary screen, luciferase luminescence, Sufu-KO-LIGHT cells, uHTS; AID 588413, 2011; inhibition, % at 5 µM; Sufu-KO-LIGHT fibroblasts, Gli luciferase reporter luminescence; 340,000 tested, 0.74% active;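 active means inhibition above about 55%, limit read from the data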;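 further: 0% = DMSO-treated cells and 100% = wells with medium but no cells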
NCOA1 inh = SRC1 coactivator transcriptional activity inhibitors, primary screen, cell-based, luminescence; HEK293 GAL4-SRC1 luciferase reporter; inhibition, % at 3.6 µM; 360,000 tested, 0.12% active; AID 588354, 2011;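 active means inhibition above the campaign mean plus 3 SD, with each screening campaign given its own cutoff, cut at about 60% in these data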;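 further: 0% = DMSO treated cells and 100% = gossypol at 36 µM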
Target sequence (Q15788 whole entry, looked up, the tested form may be a part): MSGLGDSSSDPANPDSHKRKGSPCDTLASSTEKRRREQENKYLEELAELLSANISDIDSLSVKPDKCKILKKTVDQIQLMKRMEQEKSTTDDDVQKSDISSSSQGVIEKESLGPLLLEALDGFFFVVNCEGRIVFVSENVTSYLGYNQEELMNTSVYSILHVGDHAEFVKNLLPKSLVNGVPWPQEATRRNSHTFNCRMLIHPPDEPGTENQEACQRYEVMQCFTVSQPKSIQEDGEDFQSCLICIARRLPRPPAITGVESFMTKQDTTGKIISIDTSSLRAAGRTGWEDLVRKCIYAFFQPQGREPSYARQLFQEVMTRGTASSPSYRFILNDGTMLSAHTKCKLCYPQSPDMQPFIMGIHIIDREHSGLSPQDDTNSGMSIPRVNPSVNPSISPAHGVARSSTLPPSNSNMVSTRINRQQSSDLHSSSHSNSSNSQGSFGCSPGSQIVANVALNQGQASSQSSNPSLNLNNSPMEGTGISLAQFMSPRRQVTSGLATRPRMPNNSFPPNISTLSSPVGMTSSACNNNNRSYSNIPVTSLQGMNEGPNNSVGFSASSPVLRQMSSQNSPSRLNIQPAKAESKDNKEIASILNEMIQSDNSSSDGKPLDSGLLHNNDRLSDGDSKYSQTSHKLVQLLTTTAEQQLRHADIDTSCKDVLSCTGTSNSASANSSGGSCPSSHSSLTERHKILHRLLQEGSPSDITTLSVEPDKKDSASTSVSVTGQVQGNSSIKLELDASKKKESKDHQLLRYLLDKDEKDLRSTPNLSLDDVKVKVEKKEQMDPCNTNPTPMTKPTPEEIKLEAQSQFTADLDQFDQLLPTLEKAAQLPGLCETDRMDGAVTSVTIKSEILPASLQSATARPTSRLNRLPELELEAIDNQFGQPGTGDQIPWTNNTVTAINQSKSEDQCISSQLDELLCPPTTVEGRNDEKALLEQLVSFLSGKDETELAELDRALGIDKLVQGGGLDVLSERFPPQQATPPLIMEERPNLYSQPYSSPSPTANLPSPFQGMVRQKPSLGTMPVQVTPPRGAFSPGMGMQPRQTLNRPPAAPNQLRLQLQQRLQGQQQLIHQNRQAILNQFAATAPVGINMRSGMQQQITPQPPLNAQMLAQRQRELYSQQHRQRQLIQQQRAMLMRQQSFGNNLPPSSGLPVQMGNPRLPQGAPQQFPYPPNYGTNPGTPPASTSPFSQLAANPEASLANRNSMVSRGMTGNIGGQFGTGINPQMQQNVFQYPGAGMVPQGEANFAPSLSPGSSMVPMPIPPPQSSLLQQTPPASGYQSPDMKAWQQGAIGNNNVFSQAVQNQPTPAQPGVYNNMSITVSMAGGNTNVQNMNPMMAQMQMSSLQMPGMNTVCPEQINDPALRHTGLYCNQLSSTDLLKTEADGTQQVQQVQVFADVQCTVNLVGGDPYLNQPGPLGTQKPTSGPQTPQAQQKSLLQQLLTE
SRC2 inh = inhibition of GAL4-SRC2 driven luciferase reporter, primary screen, SRC2 inhibitor project, cell-based, luminescence | Nuclear receptor coactivator 2 (Homo sapiens), Q15596 | HEK293 GAL4-SRC2 luciferase reporter | inhibition, % at 9 µM | 370,000 tested, 0.17% active | AID 651957, 2012;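 active means inhibition above the mean inhibition of all tested compounds plus 3 SD, set per campaign, cut at about 52% in these data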;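 further: 0% = DMSO treated cells and 100% = cells given Gossypol at 36 µM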
Gli-Sufu confirm = Gli-SUFU pathway antagonists, confirmation, single concentration, luciferase luminescence, Sufu-KO-LIGHT cells; inhibition, % at 5 µM; 2,500 tested, 40% active; shares compounds with Gli-Sufu antag; Gli luciferase reporter;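 active means mean inhibition at 5 µM reaching about 45%, limit read from the data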;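 further: plate controls were DMSO-treated cells for no effect and wells lacking cells for full effect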
Gli cytotox = cytotoxicity in Sufu-KO-LIGHT cells, confirmation, cytotoxicity control for Gli-SUFU antagonist project, cell-based, ATP luminescence, single concentration | shares compounds with Gli-Sufu antag | cytotoxicity, % at 5 µM | 2,500 tested, 32% active;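 active means mean cytotoxicity at 5 µM above about 25%, limit read from the data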;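 further: cells exposed to compound overnight for roughly 16 to 18 hours; plate controls were DMSO wells with cells for no effect and medium without cells for full effect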
Wnt3a counter = Wnt3a reporter signal inhibition, confirmation, counter-screen for Gli-SUFU antagonist project, Wnt-LIGHT cells, luminescence, single concentration; shares compounds with Gli-Sufu antag; Wnt3a-driven luciferase reporter; inhibition, % at 6.25 µM; 2,500 tested, 20% active;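 active means mean inhibition above about 25%, limit read from the data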
Gal4-VP16 ctr = Gal4-VP16 luciferase reporter inhibitors, counter-screen for COUP-TFII antagonist project, cell-based, luminescence, HEK293; shares compounds with NR2F2 inh; inhibition, % at 8.5 µM; 2,500 tested, 25% active; in the data active means inhibition above about 13%
NR2F2 inh conf = NR2F2 transcriptional activity inhibitors, confirmation, cell-based, luciferase reporter, HEK293, triplicate; shares compounds with NR2F2 inh; HEK293 NGFI-A luciferase reporter, luminescence; inhibition, % at 8.5 µM; 2,500 tested, 45% active;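 active means mean inhibition over three repeats above a set limit taken from the earlier primary screen, cut at about 38% in these data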;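 further: 100% = cells given the luciferase reporter alone without the COUP-TF2 vector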
The depositor's hits bear a star; · = no result shown. Sampled rows, rich in hits. Any-hit rate of the full collection: about 1.3%.

SMILES	SRC3 inh	NR5A2 inv ag	NR2F2 inh	Gli-Sufu antag	NCOA1 inh	SRC2 inh	Gli-Sufu confirm	Gli cytotox	Wnt3a counter	Gal4-VP16 ctr	NR2F2 inh conf
O=C(NCCc1cccc(Cl)c1)c1ccc(OC2CCN(Cc3ccccn3)CC2)cc1	28.4	29.0	61.1*	52.3	50.6	37.4	49.9*	15.1	9.5	-38.0	40.1*
Cc1ccccc1-c1ccc2c(c1)[C@@H]1C[C@H]3[C@@H](CN1CC2)[C@H](C)OC(C1CCCCC1)N3C (stereo partly drawn)	·	·	-3.6	·	·	0.7	·	·	·	·	·
COC(=O)c1cc2c(c3c4ccccc4n(S(=O)(=O)c4ccccc4)c13)C(=O)N(Cc1ccc(C(F)(F)F)cc1)C2	·	·	23.6	·	·	-20.0	·	·	·	·	·
Cc1cccc(-n2ncc3c(N(C)C4CCCCC4)ncnc32)c1	81.3*	76.8*	87.2*	55.6*	81.2*	62.5*	76.4*	68.9*	99.0*	48.6*	92.3*
Cc1cccc(-n2ncc3c2CCCC3NC(=O)Cc2c(C)noc2C)c1C (stereo not drawn)	-10.9	27.6	41.5*	59.1*	0.6	15.9	28.9	31.2*	6.7	-1.2	36.2
CCc1[nH]c(=S)c(C#N)c2c1CCCC2	12.4	7.0	-3.7	-1.8	-8.8	2.1	·	·	·	·	·
COc1ccc(C(=O)NN(C)c2nc(-c3ccccc3)nnc2C(F)(F)F)cc1	14.0	11.6	1.1	-16.5	-4.2	3.0	·	·	·	·	·
COC(=O)c1cc(-c2c(C)noc2C)c(=O)n2c1CCC2	·	·	-5.9	·	·	8.7	·	·	·	·	·
COC(=O)c1c(C)n(-c2ccccc2)c2ccc(O)cc12	2.9	34.1	36.7	-8.4	-4.3	7.2	·	·	·	·	·
CCN(CC)S(=O)(=O)c1ccc(N2CCN(c3ccccc3OC)CC2)c(N)c1	11.9	16.0	48.4*	65.5*	4.7	17.7	77.7*	27.7*	31.5*	5.8	22.3
COC(=O)C1CN(Cc2ccccc2)CCS(=O)(=O)N1Cc1cn(Cc2ccccc2Br)nn1 (stereo not drawn)	·	·	10.3	·	·	-15.5	·	·	·	·	·
Cc1cccc(N2C(=O)/C(=C/c3cccnc3)SC2=S)c1	13.5	3.1	-4.7	44.2	-15.9	-0.4	·	·	·	·	·
Nc1ccc(-c2cc3ccccc3oc2=O)cc1	64.8*	56.5	87.8*	61.5*	41.8	85.5*	71.7*	9.4	103.0*	81.3*	79.6*
COC(=O)c1cc(-c2ccc(C)c(C)c2)c(=O)n2c1CCC2	·	·	-4.4	·	·	17.4	·	·	·	·	·
N=c1c2c(n(Cc3ccc(Cl)c(Cl)c3)c3c1CCC3)CCCC2	67.7*	95.7*	63.7*	83.3*	62.9*	-45.8	88.7*	19.2	35.8*	16.5*	46.6*
CC1CCCC=CC2CC(OC(=O)CN(C)C)CC2C(O)C=CC(=O)O1 (stereo not drawn)	51.4	36.8	51.1*	60.3*	0.1	2.6	86.2*	38.0*	88.4*	16.5*	16.3
Cc1cc(C)c(C#N)c(SCc2nnc(-c3ccccc3[N+](=O)[O-])o2)n1	-68.2	-163.0	-46.9	-88.9	-92.7	-47.0	·	·	·	·	·
Cc1sc2nc(C3CC3)nc(SCC(=O)N3CCc4ccccc4C3)c2c1C	-1.8	7.5	1.4	24.7	5.8	14.2	·	·	·	·	·
COc1ccc(-c2nc(CS(=O)(=O)CC(=O)NCCCN3CCN(C)CC3)c(C)o2)cc1	3.6	-19.1	7.5	53.4	7.6	-25.7	11.3	10.3	-2.2	·	·
Cc1cc(C(=O)CN2C(=O)c3ccccc3S2(=O)=O)c(C)n1C(C)C	39.9	38.5	62.6*	57.1*	46.7	57.6*	49.2*	12.4	43.6*	49.0*	63.3*
COc1ccc(NS(=O)(=O)c2cccc(NC(=O)c3ccc(Cl)nc3)c2)cc1	10.5	49.4	75.2*	69.0*	23.1	7.0	68.0*	40.8*	15.7	3.1	65.9*
O=C(C(=Cc1ccccc1)CN1CCCCC1)c1ccccc1	-7.6	77.3*	51.6*	60.3*	18.4	22.3	77.5*	12.7	68.9*	72.3*	95.2*
CC(Nc1ncnc2ccccc12)c1ccccc1 (stereo not drawn)	20.1	45.2	71.2*	63.1*	9.7	13.3	72.9*	34.4*	41.0*	3.5	60.9*
Cc1cccnc1NC(=O)C1CCN(S(=O)(=O)c2c(C)noc2/C=C/c2ccco2)CC1	-2.9	25.5	19.8	6.1	3.5	-17.9	·	·	·	·	·
Cc1ccnc(N/N=C/c2ccccc2)n1	-66.4	-102.3	-29.8	-68.8	-80.1	-59.2	·	·	·	·	·
SMILES	SRC3 inh	NR5A2 inv ag	NR2F2 inh	Gli-Sufu antag	NCOA1 inh	SRC2 inh	Gli-Sufu confirm	Gli cytotox	Wnt3a counter	Gal4-VP16 ctr	NR2F2 inh conf
O=C(CNc1cccc(Br)c1)Nc1ccc(S(=O)(=O)N2CCCCC2)cc1	-19.2	9.7	4.8	·	-17.0	-13.6	·	·	·	·	·
Cc1ccc(-c2c[n+](Cc3cccc(Cl)c3)c3n2CCC3)cc1	34.2	23.9	38.2*	79.3*	16.4	10.6	82.5*	35.8*	19.3	3.6	8.1
C#CC[N+](C)(C)CCCCCCCCCC	40.8	26.1	46.7*	55.7*	40.9	33.0	58.4*	36.5*	47.5*	-2.3	17.9
CCn1nc(C)c(CNC(=O)c2ccc(OC3CCN(Cc4ccccn4)CC3)cc2)c1C	25.5	26.8	58.1*	64.5*	-1.1	8.0	65.7*	33.2*	37.9*	16.4*	65.6*
CN(C)c1cc[n+](CC(=O)c2ccc(-c3ccccc3)cc2)cc1	57.4	86.1*	52.2*	87.5*	34.8	-2.9	85.9*	38.0*	38.8*	11.8	48.4*
COc1ccc(N(CC(=O)NCc2ccc(F)cc2)S(=O)(=O)c2c(C)n[nH]c2C)cc1	4.5	5.8	-4.8	-3.8	-1.9	-7.1	·	·	·	·	·
c1ccc(Cn2ccc3ccc(-c4ccc5ccn(Cc6ccc7ccccc7c6)c5c4)cc32)cc1	·	·	12.6	·	·	-20.3	·	·	·	·	·
COc1ccc(NS(=O)(=O)c2ccc(NC(=O)c3ccc(CN4CCOCC4)cc3)cc2)cc1	-2.4	37.0	63.9*	57.4*	7.9	28.9	28.3	13.3	3.0	-3.6	51.9*
Cc1c(C(C)C)c(=O)n(-c2ccc(S(=O)(=O)NC3CCCCC3)cc2)n1C	28.3	43.5	62.1*	68.4*	20.8	7.3	60.3*	25.3*	-4.3	-0.7	38.6*
